Assay results as given in PubChem BioAssay (NCATS).
Where “and” joins values, the source holds several entries; their conditions need not be identical. Equal entries are not always repeated. Inconclusive results are not listed. The source holds several records for some structures; these can differ, active in one and inactive in another. Calls of active or inactive are those of the source. Calls follow the shape of the dose curve; as a rule, active = well fitted curve in the direction sought with a large enough effect; inconclusive = small, poorly fitted or top-dose-only effect, or another doubt; inactive = no such curve, though single readings can be large; an effect the other way counts as inactive or inconclusive.

How the values were obtained:
[1] = Quantitative highthroughput screen to assess conditional lethalithy of NOMO1 cells grown in RPMI1640 with untreated serum (RPMI+s) (AID 1963876); also: nearly all actives have a fitted effect of over 35% in size;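 as to viability: 100% = DMSO wells and 0% = empty wells without cells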
In short: (§1)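 Each medium arm—HPLM with 10% dialyzed FBS, or RPMI1640 with 5 mM glucose and 10% untreated or dialyzed FBS—was screened against an 11-point, 3-fold compound titration for 48 h at 37 °C, with CellTiter-Glo luminescence as endpoint.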

[2] = Quantitative highthroughput screen to assess conditional lethalithy of NOMO1 cells grown in RPMI1640 with dialyzed fetal bovine serum (RPMI+ds) (AID 1963877); also: nearly all actives have a fitted effect of over 30% in size;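 as to viability: series mostly up to about 46 µM; 100% = DMSO control wells and 0% = empty wells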
In short: as §1

[3] = Quantitative highthroughput screen to assess conditional lethalithy of NOMO1 cells grown in Human Plasma-Like Medium with dialyzed fetal bovine serum (HPLM+ds) (AID 1963878); also: nearly all actives have a fitted effect of over 35% in size;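 as to viability: 100% = DMSO wells and 0% = empty wells on each plate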
In short: as §1

[4] = Quantitative highthroughput screen to assess conditional lethalithy of P12 Ichikawa cells grown in Human Plasma-Like Medium with dialyzed fetal bovine serum (HPLM+ds) (AID 1963879); conditions: Potency: viability; also: nearly all actives have a fitted effect of over 35% in size; as to viability: series mostly up to about 46 µM
In short: as §1

[5] = Quantitative highthroughput screen to assess conditional lethalithy of P12 Ichikawa cells grown in RPMI1640 with dialyzed fetal bovine serum (RPMI+ds) (AID 1963880); conditions: Potency: P12-Ichikawa viability; also: nearly all actives have a fitted effect of over 35% in size;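 as to viability: 100% = DMSO wells and 0% = empty wells on each plate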
In short: as §1

[6] = Quantitative highthroughput screen to assess conditional lethalithy of P12 Ichikawa cells grown in RPMI1640 with untreated serum (RPMI+s) (AID 1963881); conditions: Potency: viability; also: nearly all actives have a fitted effect of over 35% in size;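 as to viability: series mostly up to about 46 µM; 100% = DMSO wells and 0% = empty wells without cells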
In short: as §1

[7] = Quantitative highthroughput screen to assess conditional lethalithy of SEM cells grown in Human Plasma-Like Medium with dialyzed fetal bovine serum (HPLM+ds) (AID 1963882); also: nearly all actives have a fitted effect of over 35% in size; as to viability: series mostly up to about 46 µM
In short: as §1

[8] = Quantitative highthroughput screen to assess conditional lethalithy of SEM cells grown in RPMI1640 with unreated serum (RPMI+s) (AID 1963883); also: nearly all actives have a fitted effect of over 35% in size;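 as to viability: 100% = DMSO wells and 0% = empty wells without cells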
In short: as §1

[9] = Quantitative highthroughput screen to assess conditional lethalithy of SEM cells grown in RPMI1640 with dialyzed fetal bovine serum (RPMI+ds) (AID 1963884); also: nearly all actives have a fitted effect of over 35% in size;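 as to viability: series mostly up to about 46 µM; 100% = DMSO control wells and 0% = empty wells without cells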
In short: as §1

[10] = Cellular viability qHTS for adrenocortical cancer (ACC) cell line NCI-H295R (AID 1963990); also: nearly all actives have a fitted effect of over 60% in size
In short: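 Compound titrations (up to 46 uM final) are applied to NCI-H295R cultures for 48 h at 37C. Viable cell number is estimated by CellTiter-Glo signal, normalised to DMSO and doxorubicin controls.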

[11] = Cellular viability qHTS for adrenocortical cancer (ACC) cell line SW-13 (AID 1963989); conditions: SW-13 ACC cells viability, CellTiter-Glo, 48 h; activity (max response): stronger effect = lower value; also: nearly all actives have a fitted effect of over 65% in size;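 as to activity (max response): cells grown in serum-free medium with ITS supplement; % is scaled to controls: 0 for no effect and ±100 for the full control effect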
In short: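 48 h treatment, SW-13 in ITS/DMEM serum-free; doses up to 46 uM; readout CellTiter-Glo luminescence; curve fit four-parameter logistic.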
Potency is read from the fitted curve at half-maximal effect.

NC(=O)c1ccc(I)c([N+](=O)[O-])c1
inactive: Potency [1] | Potency [2] | Potency [3] | Potency [4] | Potency [5] | Potency [6] | Potency [7] | Potency [8] | Potency [9] | Potency [10]

NC(=O)c1ccc(-c2nc(-c3ccc4c(c3)OCCO4)c(-c3ccccn3)[nH]2)cc1
inactive: Potency [1] | Potency [2] | Potency [3] | Potency [4] | Potency [5] | Potency [6] | Potency [7] | Potency [8] | Potency [9] | activity (max response) [11] -9.07%

Cn1cc(-c2ccc3ncc(Cc4ccc5ncccc5c4)n3n2)cn1
inactive: Potency [1] | Potency [2] | Potency [3] | Potency [4] | Potency [5] | Potency [6] | activity (max response) [11] 2.95% | Potency [10]
active: Potency [7] 8.33 µM | Potency [8] 9.35 µM | Potency [9] 10.5 µM

CC(C)c1ccc(Cn2ccc3c4c(N)nc(NC5CC5)nc4ccc32)cc1
active: Potency [1] 10.5 µM | Potency [2] 5.9 µM | Potency [3] 1.05 µM | Potency [4] 3.72 µM | Potency [5] 2.64 µM | Potency [6] 4.69 µM | Potency [7] 1.66 µM | Potency [8] 3.72 µM | Potency [9] 3.72 µM | Potency [11] 0.398 µM | Potency [10] 1.12 µM

COc1ccccc1N1CCN(CCN(C(=O)C2CCCCC2)c2ccccn2)CC1
inactive: Potency [1] | Potency [2] | Potency [3] | Potency [4] | Potency [5] | Potency [6] | Potency [7] | Potency [8] | Potency [9] | Potency [10]

CC1=C(CC(=O)O)c2cc(F)ccc2C1=Cc1ccc(S(C)=O)cc1 (configuration not stated)
inactive: Potency [1] | Potency [2] | Potency [3] | Potency [4] | Potency [5] | Potency [6] | Potency [7] | Potency [8] | activity (max response) [11] 10.2%

Nc1ccc(S(=O)(=O)Nc2ccnn2-c2ccccc2)cc1
inactive: Potency [1] | Potency [2] | Potency [3] | Potency [4] | Potency [5] | Potency [6] | Potency [7] | Potency [8] | Potency [9] | activity (max response) [11] 3.92% | Potency [10]

CC(C)C(C)C=CC(C)C1CCC2C3=CC=C4CC(O)CCC4(C)C3CCC21C (configuration not stated)
inactive: Potency [1] | Potency [2] | Potency [3] | Potency [4] | Potency [5] | Potency [6] | Potency [7] | Potency [8] | activity (max response) [11] 11.2% | Potency [10]

O=C(NCCCCN1CCOCC1)c1cc2ccccc2o1
inactive: Potency [1] | Potency [2] | Potency [3] | Potency [4] | Potency [5] | Potency [6] | Potency [7] | Potency [8] | Potency [9] | activity (max response) [11] 10.7% | Potency [10]

Cc1cc(O)c2c(c1)C(=O)c1cc(O)cc(O)c1C2=O
inactive: Potency [1] | Potency [2] | Potency [3] | Potency [4] | Potency [5] | Potency [6] | Potency [7] | Potency [8] | Potency [9] | activity (max response) [11] -8.42% | Potency [10]

CCN(C(=O)c1c(O)c2c(Cl)cccc2n(C)c1=O)c1ccccc1
active: Potency [1] 1.66 µM | Potency [2] 2.64 µM | Potency [3] 1.32 µM | Potency [4] 3.32 µM | Potency [5] 1.66 µM | Potency [6] 2.35 µM | Potency [7] 0.59 µM | Potency [8] 0.332 µM | Potency [9] 0.418 µM | Potency [11] 7.94 µM

Cc1ccc2c(c1)C(=O)[C@]1(O)CCN(c3ccccc3)C1=N2
inactive: Potency [1] | Potency [2] | Potency [3] | Potency [4] | Potency [5] | Potency [6] | Potency [7] | Potency [8] | Potency [9] | Potency [10]

O=Nc1c(-c2c(O)[nH]c3cc(Br)ccc23)[nH]c2ccccc12
active: Potency [1] 14.8 µM | Potency [2] 10.5 µM | Potency [3] 5.9 µM | Potency [4] 4.18 µM | Potency [5] 5.9 µM | Potency [6] 4.69 µM | Potency [7] 0.833 µM | Potency [8] 0.743 µM | Potency [9] 0.833 µM | Potency [11] 11.2 µM | Potency [10] 10 µM

CCOc1cc(N)c(Cl)cc1C(=O)NCC1CN(Cc2ccc(F)cc2)CCO1 (configuration not stated)
inactive: Potency [1] | Potency [2] | Potency [3] | Potency [4] | Potency [5] | Potency [6] | Potency [7] | Potency [8] | Potency [9] | activity (max response) [11] -20% and -11.9% | Potency [10]

CC(C)(C)COc1ccc(-n2cc(C(=O)O)cn2)cc1C#N
inactive: Potency [1] | Potency [2] | Potency [3] | Potency [4] | Potency [5] | Potency [6] | Potency [7] | Potency [8] | Potency [9] | activity (max response) [11] 0.955% | Potency [10]

C=C1c2cccc(O)c2C(O)=C2C(=O)[C@@]3(O)C(O)=C(C(N)=O)C(=O)[C@@H](N(C)C)[C@@H]3[C@@H](O)[C@H]12
inactive: Potency [1] | Potency [2] | Potency [3] | Potency [4] | Potency [5] | Potency [6] | Potency [7] | Potency [8] | Potency [9] | activity (max response) [11] -8.37% | Potency [10]

CC(C=CC1=C(C)CCCC1(C)C)=CC=CC(C)=CC(=O)O
inactive: Potency [1] | Potency [3] | Potency [4] | Potency [5] | Potency [6] | Potency [7] | Potency [8] | Potency [9]
833 nM (active) and inactive: Potency [2]
